Source: PubChem (National Center for Advancing Translational Sciences (NCATS))
In the library only some 4% were active in any assay of this set; here they are far more common.
D1 agonist – Allosteric Agonists of the Human D1 Dopamine Receptor: qHTS. activation, % at 2 µM. HEK293 T-REx D1 cells, calcium flux, agonist mode. AID 504660, 2011. hit rate 1% among 360,000; note: 0% is about no effect
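Tetracycline-induced HEK293 TREx D1 cells, force-coupled to calcium signalling, were dye-loaded with a no-wash calcium kit. Compound was pin-added after a 10 s baseline. Fluorescence was read kinetically at 1 cycle/s for 180 s, with calcium rises flagged as agonism.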
D1 PAM – Potentiators of Human D1 Dopamine Receptor: qHTS; HEK293 TREx D1 cells, calcium flux, dopamine EC20 potentiation; potentiation, % at 10 µM; hit rate 0.036% among 360,000; in the data active = potentiation above about 30%; note: 0% is about no effect
GRP78 ERSR act – qHTS for Inducers of the Endoplasmic Reticulum Stress Response (ERSR) in Human Glioma: qHTS. U87-MG GRP78 promoter luciferase reporter, 16 h. Potency, µM, without a hit: at the top dose activation, actives largely listed as activators. hit rate 0.02% among 420,000; active = well fitted activation curve with a large enough effect; note: potency is the fitted concentration of half-maximal effect; series mostly up to about 76 µM; % of control where 0% means no effect; nearly all actives have a fitted effect of over 35% in size
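ERSR induction read as luciferase luminescence (Bright-Glo, 10 min at room temperature) in stably transfected human U87-MG glioma cells exposed to compounds for 16 h, using GRP78 as sensor.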
TRHR enhancer – qHTS for Small Molecule Agonists and Allosteric Enhancers of Human TRH Receptor: Primary Screen for Enhancers. hit rate 0.66% among 360,000. AID 493056, 2011. Thyrotropin-releasing hormone receptor (Homo sapiens), P34981. enhancement, % at 2 µM. TRHR cells, fluo-8 calcium fluorescence, EC20 TRH enhancement; in the data active = enhancement above about 30%; note: 0% is about no effect
Target sequence (P34981 whole entry, looked up): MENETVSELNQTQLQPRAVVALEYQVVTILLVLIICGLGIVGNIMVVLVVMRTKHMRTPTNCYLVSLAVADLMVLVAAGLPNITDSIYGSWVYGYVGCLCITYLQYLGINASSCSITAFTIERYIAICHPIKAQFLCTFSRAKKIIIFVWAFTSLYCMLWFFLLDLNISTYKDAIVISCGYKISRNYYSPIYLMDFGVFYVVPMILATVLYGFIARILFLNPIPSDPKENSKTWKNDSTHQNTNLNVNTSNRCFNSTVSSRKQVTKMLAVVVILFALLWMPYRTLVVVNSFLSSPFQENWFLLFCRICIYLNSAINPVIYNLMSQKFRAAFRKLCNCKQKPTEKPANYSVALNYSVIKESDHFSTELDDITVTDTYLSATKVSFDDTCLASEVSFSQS
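Enhancer read-out: after compound pinning and an initial kinetic agonist-mode read, an EC20 of TRH (10 nM final) was injected and fluo-8 calcium signal (Ex 480/Em 530) followed at 1 s/cycle for 100 cycles in TRHR-expressing cells.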
D1 antag – Antagonist of Human D 1 Dopamine Receptor: qHTS; activity change, negative = inhibition, % at 10 µM; HEK293 TREx D1 cells, calcium flux, dopamine EC80; hits give low values; AID 504652, 2011; hit rate 3.2% among 360,000; in the data active = activity change below about -30%; note: % is set by controls: 0 for no effect and ±100 for the full control effect
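Kinetic fluorescence of a calcium dye serves as the read-out. D1-expressing Hek293 Trex cells, induced overnight at 30 C, are exposed to compound for 180 s before an EC80 dopamine addition, then read 180 s further.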
TRHR agonist – qHTS for Small Molecule Agonists and Allosteric Enhancers of Human TRH Receptor: Primary Screen for Agonists; AID 493084, 2011; activation, % at 2 µM; Thyrotropin-releasing hormone receptor (Homo sapiens), P34981; hit rate 0.18% among 360,000; TRHR cells, calcium flux fluo-8, FDSS agonist mode; note: 0% is about no effect
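TRHR-expressing cells, plated overnight in medium with 10% serum, were loaded with fluo-8 calcium dye at room temperature. After a 10 s baseline, library compound was pin-added and calcium release was recorded kinetically (ex 480/em 530) as agonist response.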
Starred values were filed as active, the others as inactive. Cut-off read from the data, not from the text of the source, unless noted: active = activation above about 30%; inactive = the rest.

Screening NC(=O)CN1C(=O)NC2(CCOc3ccccc32)C1=O (stereo unspecified) returned D1 agonist -2, D1 PAM 5, GRP78 ERSR act -1%, TRHR enhancer 8, D1 antag -75* and TRHR agonist 2.
For CNC(=O)NC(=O)C(NC1CCCc2ccccc21)c1ccccc1 (stereo unspecified) the results were D1 agonist -1, D1 PAM 11, GRP78 ERSR act 1%, TRHR enhancer 6, D1 antag -33* and TRHR agonist -1.
For Cc1ccc(C(=O)N2CCN(c3ccc(NC(=O)c4cccnc4)cc3)CC2)cc1 the results were D1 agonist -1, D1 PAM -6, GRP78 ERSR act -4%, TRHR enhancer 4, D1 antag -31* and TRHR agonist 1.
For Cc1ccc(C)c(OCC(=O)Nc2ccc3c(c2)OCO3)c1 the results were D1 agonist 7, D1 PAM -6, GRP78 ERSR act 3%, TRHR enhancer 11, D1 antag 1 and TRHR agonist 0.
`Cc1c(C(=O)NCc2ccc3c(c2)OCO3)sc2nc(-c3ccccc3)cn12` gave D1 agonist 4, D1 PAM -5, GRP78 ERSR act 0%, TRHR enhancer 4, D1 antag -1 and TRHR agonist 1.
`COc1cc(CNC(C)c2ccccc2)cc(Cl)c1OCC(=O)Nc1ccccc1` (stereo unspecified) gave D1 agonist 64*, D1 PAM -11, GRP78 ERSR act -3%, TRHR enhancer -1 and TRHR agonist 3.
Screening Cc1ccc2nc(NC(=O)C3CC(=O)N(Cc4ccco4)C3)sc2c1 (stereo unspecified) returned D1 agonist 13, D1 PAM -3, GRP78 ERSR act 0%, TRHR enhancer 36*, D1 antag 2 and TRHR agonist 1.
Screening CC(C)N1C(=O)CCC1C(=O)N1CCN(c2ccc(F)cc2)CC1 (stereo unspecified) returned D1 agonist 2, D1 PAM 2, GRP78 ERSR act -4%, TRHR enhancer 7, D1 antag -8 and TRHR agonist 1.
`C/C(=N/NC(=O)c1ccc(Cl)s1)c1cccnc1` gave D1 agonist 7, D1 PAM -11, GRP78 ERSR act 6%, TRHR enhancer 22, D1 antag -48* and TRHR agonist 2.
For COc1ccc(S(=O)(=O)N2CCCCC2)cc1NC(=O)CNc1ccccc1C(C)=O the results were D1 agonist 1, D1 PAM -6, GRP78 ERSR act 0%, TRHR enhancer -6, D1 antag 7 and TRHR agonist -1.
For CCOc1ccc(CCNC(=O)c2ccc(C)c(-n3cnc4cccnc43)c2)cc1 the results were D1 agonist -1, D1 PAM -1, GRP78 ERSR act 0%, TRHR enhancer 8, D1 antag -31* and TRHR agonist 0.
O=C(NCCc1ccc(Cl)cc1Cl)c1cncc(Br)c1 was read as D1 agonist 4, D1 PAM -12, GRP78 ERSR act -3%, TRHR enhancer 8, D1 antag -38* and TRHR agonist -1.
Screening CC(=O)COc1coc(CN2CCN(c3ccc(F)cc3)CC2)cc1=O returned D1 agonist 1, D1 PAM -2, GRP78 ERSR act -4%, TRHR enhancer 31*, D1 antag -1 and TRHR agonist 0.
COc1ccc(OC(=O)COc2ccc(Cl)cc2)cc1 was read as D1 agonist 1, D1 PAM -3, GRP78 ERSR act 2%, TRHR enhancer 39*, D1 antag -6 and TRHR agonist 1.
C=CCSc1ncc(-c2ccccc2)cn1 was read as D1 agonist 3, D1 PAM -4, GRP78 ERSR act 4%, TRHR enhancer 9, D1 antag -31* and TRHR agonist 0.
`C(=N\Nc1nc(N2CCOCC2)nc(N2CCOCC2)n1)/c1ccncc1` gave D1 agonist 3, D1 PAM 0, GRP78 ERSR act -4%, TRHR enhancer 5, D1 antag 6 and TRHR agonist 0.
